# Compound activity (PubChem)
# In the library only some 9.2% were active in any assay of this set; here they are far more common.
# FLuc counter: counter-screen for miR-21 project: firefly luciferase inhibitors or activators; P08659; purified FLuc, Km substrates, luminescence inhibition; Potency, µM (doses to about 57.5 µM), without a hit: at the top dose activity change, negative = inhibition, usual class: inhibitors; 360,000 compounds, 6.9% hits; AID 588342;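 also: plate controls were vehicle for no effect and reference inhibitor for full effect; nearly all actives have a fitted effect of over 55% in size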
# Target sequence (P08659 whole entry, looked up): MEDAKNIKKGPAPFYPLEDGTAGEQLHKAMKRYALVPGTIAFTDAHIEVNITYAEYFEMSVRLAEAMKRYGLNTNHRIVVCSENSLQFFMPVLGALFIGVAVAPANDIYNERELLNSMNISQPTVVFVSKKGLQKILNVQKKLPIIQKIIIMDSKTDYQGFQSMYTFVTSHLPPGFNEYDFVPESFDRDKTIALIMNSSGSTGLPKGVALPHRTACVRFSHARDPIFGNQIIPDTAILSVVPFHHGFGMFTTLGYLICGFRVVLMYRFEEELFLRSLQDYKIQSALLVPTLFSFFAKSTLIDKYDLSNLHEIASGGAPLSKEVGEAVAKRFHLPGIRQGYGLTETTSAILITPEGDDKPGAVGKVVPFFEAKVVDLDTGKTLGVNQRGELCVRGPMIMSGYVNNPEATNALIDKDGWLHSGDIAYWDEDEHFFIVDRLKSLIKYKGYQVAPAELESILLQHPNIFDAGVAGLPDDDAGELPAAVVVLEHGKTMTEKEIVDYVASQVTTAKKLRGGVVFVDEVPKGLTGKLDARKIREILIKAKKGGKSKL
#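 Purified P. pyralis luciferase (10nM final) with 10uM D-luciferin and 10uM ATP (Km levels) in 50mM Tris acetate pH 7.5, 10mM Mg acetate, 0.01% Tween-20, 0.05% BSA; qHTS 6-point titration, ~60 µM downward; luminescence read.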
# NPC1 prom act: activators of NPC1 promoter | Huh7 NPC1 promoter luciferase reporter, 24 h | Potency, µM (top dose mostly 9.22 µM), without a hit: at the highest dose activation, hits mostly activators | 320,000 compounds, 2.4% hits; also: % of control where 0% means no effect; nearly all actives have a fitted effect of over 60% in size
#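 Luminescence from an NPC1 promoter-driven luciferase reporter in stably transfected Huh7 cells was measured after 24 h compound treatment at 37 °C, followed by 10 min ambient incubation with luciferase detection reagent.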
# ELG1 DNA repair: inhibitors of ELG1-dependent DNA repair in HEK293T cells. AID 504467. Potency, µM (top dose mostly 46.1 µM), inactives show top-dose activity change, negative = inhibition, most hits filed as inhibitors. 330,000 compounds, 2.3% hits. HEK293T ELG1-luciferase reporter, luminescence, 16 h; DNA damage induced by 5-fluorouridine; also: % is scaled to controls: 0 for no effect and ±100 for the full control effect; nearly all actives have a fitted effect of over 55% in size
#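 In this reporter screen, reduction of luminescence relative to DMSO vehicle indicated activity. Compounds and 5-fluorouridine were added together to 2,000 cells per well, incubated for 16 hr at 37 °C, then developed with ONE-Glo.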
# Rab9 promoter act: Rab9 promoter activation. Huh7 Rab9 promoter-luciferase reporter, luminescence, 24 h. Potency, µM (highest dose often 9.22 µM), without a hit: top-dose activation, negative = inhibition, usual class: activators. 320,000 compounds, 2.8% hits; also: % of control where 0% means no effect; nearly all actives have a fitted effect of over 60% in size
#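 Using Huh7 cells stably transfected with Rab9 promoter–luciferase, compounds were incubated 24 h at 37 °C, 5% CO2; luciferase luminescence was read 10 min after reagent addition.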
# ELG1 genotox: induces genotoxicity in HEK293T cells with luciferase-tagged ELG1. HEK293T ELG1-luciferase reporter, luminescence, 16 h. Potency, µM (series often up to 46 µM), without a hit: top-dose activity change, positive = activation, most hits filed as activators. 330,000 compounds, 1.3% hits. AID 504466; also: % of control where 0% means no effect; nearly all actives have a fitted effect of over 60% in size
#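 DMSO vehicle served as control against compound-treated ELG1-luciferase HEK293T cells; exposure lasted 16 hr at 37 °C and 5% CO2, followed by ONE-Glo luminescence detection after 30 min.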
# SMN2 splice up: SMN2 splice variant enhancement. HEK293 SMN2-luciferase splicing reporter, luminescence, 30-36 h. Potency, µM (series often up to 46.1 µM), inactives show at the highest dose activity change, positive = activation, usual class: activators. 210,000 compounds, 2.8% hits. AID 1458; also: % of control where 0% means no effect; nearly all actives have a fitted effect of over 55% in size
#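 HEK293 cells carry an SMN2 minigene-luciferase reporter in which exon 7 inclusion puts luciferase in frame. Cells were seeded at 2000 cells/well, attached for 10-12 hours, then exposed to compounds for 30-36 hours at 37C before ONE-Glo luminescence.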
# The depositor's hits bear a star; ? = inconclusive; . = not tested or not shown; [ ] = dose if it differs, or a comment. Calls follow the shape of the dose curve; as a rule, active = well fitted curve in the direction sought with a large enough effect; inconclusive = small, poorly fitted or top-dose-only effect, or another doubt; inactive = no such curve, though single readings can be large; an effect the other way counts as inactive or inconclusive. Potency is read from the fitted curve at half-maximal effect.
SMILES,FLuc counter,NPC1 prom act,ELG1 DNA repair,Rab9 promoter act,ELG1 genotox,SMN2 splice up
Cc1nc2nc[nH]n2c(=O)c1CCOC(=O)c1c(F)cccc1F,?,-2%,-3%,3%,2%,7%
O=C(CNC(=O)c1ccc(OC(F)F)cc1)Nc1cccc(S(=O)(=O)N2CCCC2)c1,12%,-5%,-1%,1%,2%,.
CNC(=O)NNC(=O)c1csc(Cc2c(Cl)sc3ccc(Cl)cc23)n1,-2%,-3%,2%,-13%,2%,.
CC(C)=CCn1cnc2c1C(NOCc1ccccc1)=NCN2,.,.,.,.,.,11%
COc1ccc2c(COC(=O)CCS(=O)(=O)c3ccc(C)cc3)cc(=O)oc2c1,-4%,-2%,7%,-3%,5%,.
COc1ccccc1-c1noc(-c2ccccc2C(=O)NCC2CCCO2)n1 (configuration not stated),15µM*,1%,-1%,1%,-3%,.
c1ccc2c(c1)nc(Nc1ccc(N3CCCCC3)cc1)c1nncn12,4.8µM*,1%,0%,-5%,1%,.
COc1ccc(-c2nc(CSCC(=O)N3CCN(c4cccc(C)c4)C(C)C3)c(C)o2)cc1OC (configuration not stated),10%,-2%,15µM*,-1%,-19%,-115%
CSc1ncccc1C(=O)Nc1ccc(OC(F)(F)F)cc1,-13%,-1%,3%,1%,-1%,-5%
Cc1cc(C(=O)COC(=O)c2ccccc2O)c(C)n1CC1CCCO1 (configuration not stated),0.085µM*,-27%,?,-29%,-9%,.
COc1ccc(N(CC(=O)Nc2ccc3c(c2)OCO3)S(=O)(=O)c2ccccc2)cc1OC,-5%,2%,?,-1%,-1%,.
CC(C)(C)c1ccc(C(=O)/C(C#N)=C/c2cccs2)cc1,1.2µM*,0%,?,5%,2%,.
COc1cc(NC(=O)CSc2nc(-c3ccccc3)no2)cc(OC)c1,1%,.,.,.,.,.
CNC(=O)c1sc(-c2ccccc2)nc1C,?,26%,?,13%,?,0%
CCc1ccc(NC(=O)N(Cc2cn(CC)c3ccccc23)C2CCCCC2)cc1,?,.,.,.,.,13µM*
Oc1c(CN2CCCC(C(F)(F)F)C2)cc(Cl)c2ccccc12 (configuration not stated),-1%,3%,-13%,0%,0%,.
Cc1ccc(/C=C/C(=O)c2c(C)cc(C)[nH]c2=O)cc1,-3%,1%,21µM*,-9%,0%,-44%
O=C(Nc1nnc(C23CC4CC(CC(C4)C2)C3)s1)c1ccco1,2.1µM*,1.8µM*,?,1.8µM*,1.2µM*,16%
Cc1ccc(-c2noc(CNC(=O)c3ccc(C(C)(C)C)cc3)n2)cc1,-19%,.,.,.,.,3%
Cc1ccc(C(=O)Nc2cnc3sc(C)nn3c2=O)cc1,-6%[2.3 µM],?,?,?,?,13µM*
CNC(=O)c1ccc(NC(=O)c2ccc3c(=O)n4c(nc3c2)CCC4)cc1,-10%,-2%,23%,1%,0%,.
O=C(Nc1nc2ccccc2[nH]1)c1ccc(F)c(S(=O)(=O)N2CCOCC2)c1,17µM*,?,16%,?,14%,?
CCN1CCN(c2ccc(NC(=O)c3ccccc3F)cc2Cl)CC1,?,?,?,?,?,10µM*
CCOC(=O)c1ccc(NC(=O)c2ccccc2)cc1,-3%[2.3 µM],2.8µM*,?,2.8µM*,?,10µM*
Cc1nn(-c2ccc(F)cc2)c(-n2cccc2)c1C(=O)NCCc1ccc(Cl)cc1,-12%,.,.,.,.,.
CCC1CCCCN1CCCNC(=O)C1CCN(c2nnc(-n3cccc3)s2)CC1 (configuration not stated),4%,-1%,12%,-5%,0%,.
O=C1C=C(NCCN2CCOCC2)C(=O)c2cnccc21,-1%,-33%,4.1µM*,-49%,-23%,-101%
